This is an account of results in article doi:10.1101/2024.03.05.583629.

pT7_6His-AlfaTag-HOXD13, sequence (P35453 263-343): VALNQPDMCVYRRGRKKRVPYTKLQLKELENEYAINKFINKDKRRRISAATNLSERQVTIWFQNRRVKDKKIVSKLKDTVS

This experiment has as its target pT7_6His-AlfaTag-HOXD13 (human, UniProt P35453 263-343). As to the kind of experiment: PADIT-seq. To be noted: dsDNA, one strand shown.
In turn, “CTCGAGGATATCAAGATCTGGCCTCGGCCTTTTAGAAGGAACCTCTAGCTAGCCGACTCACTATAGGGATAATCGCCCTGAGCAAAGACC” displayed a binding signal of 0.357 ± 0.088 log2FC.
As for “CTCGAGGATATCAAGATCTGGCCTCGGCTTTTTAGCTGGAACCTCTAGCTAGCCGACTCACTATAGGGATAATCGCCCTGAGCAAAGACC”, the binding signal was -0.298 ± 0.114 log2FC.
“CTCGAGGATATCAAGATCTGGCCTCGGCCGCTGACGCGGAACCTCTAGCTAGCCGACTCACTATAGGGATAATCGCCCTGAGCAAAGACC” registered a binding signal of -0.995 ± 0.158 log2FC.
Next, “CTCGAGGATATCAAGATCTGGCCTCGGCTGCTTAAAAGGAACCTCTAGCTAGCCGACTCACTATAGGGATAATCGCCCTGAGCAAAGACC”: 0.659 ± 0.091 log2FC; “CTCGAGGATATCAAGATCTGGCCTCGGCCTTTTATACGGAACCTCTAGCTAGCCGACTCACTATAGGGATAATCGCCCTGAGCAAAGACC”: 2.32 ± 0.0734 log2FC; “CTCGAGGATATCAAGATCTGGCCTCGGCATGGTAAAAGGAACCTCTAGCTAGCCGACTCACTATAGGGATAATCGCCCTGAGCAAAGACC”: 1.03 ± 0.0704 log2FC.
With “CTCGAGGATATCAAGATCTGGCCTCGGCTGTATAAAAGGAACCTCTAGCTAGCCGACTCACTATAGGGATAATCGCCCTGAGCAAAGACC”, the binding signal was determined as 2.01 ± 0.0809 log2FC.
Take “CTCGAGGATATCAAGATCTGGCCTCGGCCTTTTAGGCGGAACCTCTAGCTAGCCGACTCACTATAGGGATAATCGCCCTGAGCAAAGACC”: the binding signal was -0.31 ± 0.108 log2FC.
“CTCGAGGATATCAAGATCTGGCCTCGGCATTTTAGAGGGAACCTCTAGCTAGCCGACTCACTATAGGGATAATCGCCCTGAGCAAAGACC” had a binding signal of 1.43 ± 0.0957 log2FC.
Next, “CTCGAGGATATCAAGATCTGGCCTCGGCATTTTAAGTGGAACCTCTAGCTAGCCGACTCACTATAGGGATAATCGCCCTGAGCAAAGACC”: 1.18 ± 0.0951 log2FC; “CTCGAGGATATCAAGATCTGGCCTCGGCACTTTAAAAGGAACCTCTAGCTAGCCGACTCACTATAGGGATAATCGCCCTGAGCAAAGACC”: 2.07 ± 0.0674 log2FC.
Sequence “CTCGAGGATATCAAGATCTGGCCTCGGCTTGATAAAAGGAACCTCTAGCTAGCCGACTCACTATAGGGATAATCGCCCTGAGCAAAGACC” showed a binding signal of 0.619 ± 0.0899 log2FC.
Turning to “CTCGAGGATATCAAGATCTGGCCTCGGCTTCCTAAAAGGAACCTCTAGCTAGCCGACTCACTATAGGGATAATCGCCCTGAGCAAAGACC”, the binding signal is -0.635 ± 0.152 log2FC.
